Experimental data published in PubChem BioAssay (Tox21).
“And” between values parts separate entries of the source, which are not always exact repeats. Identical values can stand only once. A number with no mark means an inactive call. Records with an inconclusive call do not appear. Entries that show only a call come without a potency. The source made the active and inactive calls. Unless noted, calls come from the whole dose curve.

Columns and labels:
[1] = Nuclear factor erythroid 2-related factor 2/antioxidant responsive element (Nrf2/ARE) small molecule agonists: qHTS cell viability counter screen in human keratinocytes (AID 1919968; active = well fitted curve in the direction sought with a large enough effect in the repeat runs; an effect the other way counts as inactive or inconclusive; note: nearly all actives have a fitted effect of over 55% in size; note: potency is the fitted concentration of half-maximal effect)
How it was run: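 Fluorescence read-out from CellTiter-Fluor after 1 h at 37 C. Wells held HaCaT-derived ARE-luciferase reporter cells (1,500/well) treated 23 h with DMSO-dissolved compounds. Run in the same wells as the luciferase agonist read.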

[2] = Nuclear factor erythroid 2-related factor 2/antioxidant responsive element (Nrf2/ARE) small molecule agonists: luciferase reporter gene qHTS assay in human keratinocytes (AID 1919969); note: nearly all actives have a fitted effect of over 35% in size; note: potency is the fitted concentration of half-maximal effect
[3] = target: Gonadotropin-releasing hormone receptor (Homo sapiens) (UniProt P30968); assay: Human gonadotropin-releasing hormone receptor (GnRHR) small molecule agonists, calcium flux assay in GnRHR-HEK293 cells (AID 1920063); note: nearly all actives have a fitted effect of over 35% in size
Gonadotropin-releasing hormone receptor (Homo sapiens), sequence (P30968 whole entry, looked up): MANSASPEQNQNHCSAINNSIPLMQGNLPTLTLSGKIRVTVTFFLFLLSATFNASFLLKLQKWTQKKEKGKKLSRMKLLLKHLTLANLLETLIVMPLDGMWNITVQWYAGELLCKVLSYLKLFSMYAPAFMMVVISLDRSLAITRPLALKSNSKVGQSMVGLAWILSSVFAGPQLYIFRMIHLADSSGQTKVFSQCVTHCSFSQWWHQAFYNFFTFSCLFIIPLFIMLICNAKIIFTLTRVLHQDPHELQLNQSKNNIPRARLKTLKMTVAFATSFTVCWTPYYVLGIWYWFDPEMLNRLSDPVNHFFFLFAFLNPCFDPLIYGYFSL
How it was run: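 Calcium-dye fluorescence, Ex/Em=480/540, recorded every 1 sec over 3 min after compound addition to GnRHR-HEK293 cells. Cells had been seeded 18 hours earlier and dye-loaded for 1 hour at 37 C. Fifteen concentrations, triplicates.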

[4] = target: KiSS-1 receptor (Homo sapiens) (UniProt Q969F8); assay: Human kisspeptin (KISS1R) small molecule agonists, calcium flux assay in KISS1R-HEK293 cells (AID 1920064; active = well fitted curve in the direction sought with a large enough effect in the repeat runs; an effect the other way counts as inactive or inconclusive)
KiSS-1 receptor (Homo sapiens), sequence (Q969F8 whole entry, looked up): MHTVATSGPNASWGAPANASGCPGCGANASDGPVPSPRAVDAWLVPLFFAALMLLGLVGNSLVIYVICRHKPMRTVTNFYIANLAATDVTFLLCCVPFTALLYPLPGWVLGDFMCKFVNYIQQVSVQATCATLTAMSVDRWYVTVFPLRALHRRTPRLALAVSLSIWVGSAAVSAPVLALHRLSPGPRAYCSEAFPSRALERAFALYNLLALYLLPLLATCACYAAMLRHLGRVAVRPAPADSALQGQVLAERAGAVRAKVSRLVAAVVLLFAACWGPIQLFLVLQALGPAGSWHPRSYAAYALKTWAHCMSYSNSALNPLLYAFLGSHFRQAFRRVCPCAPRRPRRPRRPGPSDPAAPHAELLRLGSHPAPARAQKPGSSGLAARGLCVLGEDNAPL
How it was run: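 Calcium flux read-out: kinetic fluorescence at Ex/Em=480/540, 1 s intervals over 3 min, after pin-tool compound addition to dye-loaded KISS1R-HEK293 cells. Fifteen concentrations, triplicates.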

[5] = p53 small molecule agonists, cell-based qHTS assay with rat liver microsomes (AID 1963578)
How it was run: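 Metabolic activation is supplied by rat liver microsomes with NADPH (each 0.5 mg/mL final). p53RE-bla cells incubate with compound 16 h at 37 C; reporter activity is measured by LiveBLAzer fluorescence.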

[6] = p53 small molecule agonists, cell-based qHTS assay with human liver microsomes: qHTS cell viability counter screen (AID 1963579); note: nearly all actives have a fitted effect of over 45% in size
How it was run: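 After the 460/530 nm beta-lactamase read, CellTiter-Glo was added to the same wells and luminescence measured after 30 min at room temperature, giving viability of p53RE-bla cells treated 16 h with compounds plus microsomes and NADPH.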

[7] = p53 small molecule agonists, cell-based qHTS assay with rat liver microsomes: qHTS cell viability counter screen (AID 1963580); note: nearly all actives have a fitted effect of over 45% in size
How it was run: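 Luminescent ATP readout (CellTiter-Glo, 30 min at room temperature) reports viability of p53RE-bla HCT-116 cells after 16 h at 37 C with test compounds under metabolic activation by rat liver microsomes and NADPH at 0.5 mg/mL final each.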

[8] = p53 small molecule agonists, cell-based qHTS assay: qHTS cell viability counter screen (AID 1963581); note: nearly all actives have a fitted effect of over 45% in size
How it was run: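 Cytotoxicity read-out: ATP-based luminescence (CellTiter-Glo, 30 min RT) measured in the same wells as the p53 reporter assay, HCT-116 p53RE-bla cells, 16 h compound exposure at 37 C.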

[9] = target: 5-hydroxytryptamine receptor 2A (Homo sapiens) (UniProt P28223); assay: 5-hydroxytryptamine receptor 2A (HTR2A) small molecule antagonists, cell-based qHTS assay (AID 1963586); note: nearly all actives have a fitted effect of over 45% in size
5-hydroxytryptamine receptor 2A (Homo sapiens), sequence (P28223 whole entry, looked up): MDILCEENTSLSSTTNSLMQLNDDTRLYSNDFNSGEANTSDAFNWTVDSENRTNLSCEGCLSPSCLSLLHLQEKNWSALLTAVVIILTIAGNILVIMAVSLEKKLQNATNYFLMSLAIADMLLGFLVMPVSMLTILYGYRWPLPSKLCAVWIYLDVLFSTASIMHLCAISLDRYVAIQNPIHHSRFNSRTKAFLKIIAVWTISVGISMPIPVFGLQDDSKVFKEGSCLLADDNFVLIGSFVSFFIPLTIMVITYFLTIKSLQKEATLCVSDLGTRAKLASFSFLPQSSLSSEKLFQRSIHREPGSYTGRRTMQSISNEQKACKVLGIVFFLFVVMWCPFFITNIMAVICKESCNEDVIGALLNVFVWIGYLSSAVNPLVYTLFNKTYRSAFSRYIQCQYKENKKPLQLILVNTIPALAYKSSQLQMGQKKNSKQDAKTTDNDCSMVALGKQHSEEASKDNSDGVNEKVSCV
How it was run: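 CHO cells stably expressing human HTR2A were plated for 18 h at 37 C, then loaded with calcium dye for 1 h. Compounds were preincubated 5 min at room temperature before DOI (4 nM solution) was added. Kinetic fluorescence was read for 3 min.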

[10] = target: 5-hydroxytryptamine receptor 2A (Homo sapiens) (UniProt P28223); assay: 5-hydroxytryptamine receptor 2A (HTR2A) small molecule agonists, cell-based qHTS assay (AID 1963587); note: nearly all actives have a fitted effect of over 30% in size
How it was run: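 HTR2A-CHO cells, plated 18 h at 37 C/5% CO2, dye-loaded 1 h at 37 C; compounds in DMSO added by pin tool (agonist mode). Intracellular calcium flux read as kinetic fluorescence on FDSS over 2 min at 1 s intervals.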

[11] = target: Muscarinic acetylcholine receptor M1 (Homo sapiens) (UniProt P11229); assay: Cholinergic receptor muscarinic 1 (CHRM1) small molecule antagonists, cell-based qHTS assay (AID 1963588); note: nearly all actives have a fitted effect of over 40% in size
Muscarinic acetylcholine receptor M1 (Homo sapiens), sequence (P11229 whole entry, looked up): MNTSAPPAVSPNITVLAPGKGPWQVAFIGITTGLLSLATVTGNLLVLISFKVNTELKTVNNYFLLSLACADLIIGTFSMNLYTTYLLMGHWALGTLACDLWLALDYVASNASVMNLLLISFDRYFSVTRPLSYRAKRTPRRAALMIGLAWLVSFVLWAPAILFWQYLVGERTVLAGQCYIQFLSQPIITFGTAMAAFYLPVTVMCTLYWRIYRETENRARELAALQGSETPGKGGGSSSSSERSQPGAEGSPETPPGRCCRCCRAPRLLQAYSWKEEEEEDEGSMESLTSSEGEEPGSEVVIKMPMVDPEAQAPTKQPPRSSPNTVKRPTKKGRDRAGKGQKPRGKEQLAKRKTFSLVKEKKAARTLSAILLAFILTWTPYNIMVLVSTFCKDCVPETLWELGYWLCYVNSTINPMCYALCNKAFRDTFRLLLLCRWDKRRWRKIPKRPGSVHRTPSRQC
How it was run: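 Compounds were tested at 15 concentrations in three independent runs. Dye-loaded CHRM1-CHO cells were exposed 5 min at room temperature before stimulation by acetylcholine added at 50nM. Intracellular calcium was read kinetically on FDSS for 3 min.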

[12] = target: Muscarinic acetylcholine receptor M1 (Homo sapiens) (UniProt P11229); assay: Cholinergic receptor muscarinic 1 (CHRM1) small molecule agonists, cell-based qHTS assay (AID 1963589); note: nearly all actives have a fitted effect of over 35% in size
How it was run: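 Calcium flux read-out: kinetic fluorescence at 1 sec intervals after pin-tool compound addition to dye-loaded CHRM1-CHO cells (human M1). Agonist mode; 15 concentrations tested in triplicate independent runs.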

[13] = cAMP Responsive Elements (CRE) small molecule agonists, cell-based qHTS assay (AID 1963590)
How it was run: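 Beta-lactamase reporter readout: LiveBLAzer B/G FRET substrate, 2 h at room temperature, added after 3 h compound treatment of CRE-bla HEK 293T cells at 37 C/5% CO2.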

[14] = cAMP Responsive Elements (CRE) small molecule antagonists, cell-based qHTS assay (AID 1963591; active = well fitted inhibition curve with a large enough effect in the signal ratio in the repeat runs, not every such curve was filed as active; the % refers to the signal ratio)
How it was run: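 HEK293T CRE-bla; 18 h preincubation; compound pin-transfer; NKH477 0.25 uM final, 3 h, 37 C; LiveBLAzer FRET substrate 2 h RT.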

[15] = target: Beta-2 adrenergic receptor (Homo sapiens) (UniProt P07550); assay: Adrenergic beta2 receptor (ADRB2) small molecule antagonists, cell-based qHTS assay (AID 1963592); note: series mostly up to about 92 µM; nearly all actives have a fitted effect of over 50% in size
Beta-2 adrenergic receptor (Homo sapiens), sequence (P07550 whole entry, looked up): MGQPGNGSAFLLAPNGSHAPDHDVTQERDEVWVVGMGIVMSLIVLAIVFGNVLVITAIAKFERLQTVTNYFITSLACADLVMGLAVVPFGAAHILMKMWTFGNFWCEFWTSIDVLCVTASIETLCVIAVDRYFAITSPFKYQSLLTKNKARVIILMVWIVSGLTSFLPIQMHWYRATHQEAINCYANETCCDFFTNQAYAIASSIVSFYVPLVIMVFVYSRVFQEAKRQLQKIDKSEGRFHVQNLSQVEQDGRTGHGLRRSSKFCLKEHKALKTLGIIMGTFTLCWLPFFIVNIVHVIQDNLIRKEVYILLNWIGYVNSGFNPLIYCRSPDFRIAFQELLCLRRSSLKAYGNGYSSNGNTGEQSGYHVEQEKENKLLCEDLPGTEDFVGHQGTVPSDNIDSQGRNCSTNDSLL
How it was run: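 Assay format: CHO-ADRB2 cells, 18-20hr seeding at 37C/5% CO2, then compound plus 1nM isoproterenol agonist mix for 0.5hr RT. Homogeneous time-resolved fluorescence cAMP detection after 1hr, expressed as 665/615 nm ratio.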

[16] = target: Beta-2 adrenergic receptor (Homo sapiens) (UniProt P07550); assay: Adrenergic beta2 receptor (ADRB2) small molecule agonists, cell-based qHTS assay (AID 1963593);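 note: CHO cells stably overexpressing human ADRB2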
How it was run: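 CHO cells stably over-expressing ADRB2 were plated overnight at 37C, then dosed with compounds plus a stimulation mix containing 100uM IBMX and 25uM Ro-20-1724 for 0.5hr at room temperature. cAMP was measured by HTRF competition, 1hr.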

[17] = target: D(2) dopamine receptor (Homo sapiens) (UniProt P14416); assay: Dopamine D2 receptor (DRD2) small molecule agonists, cell-based qHTS assay (AID 1963594); note: nearly all actives have a fitted effect of over 35% in size
D(2) dopamine receptor (Homo sapiens), sequence (P14416 whole entry, looked up): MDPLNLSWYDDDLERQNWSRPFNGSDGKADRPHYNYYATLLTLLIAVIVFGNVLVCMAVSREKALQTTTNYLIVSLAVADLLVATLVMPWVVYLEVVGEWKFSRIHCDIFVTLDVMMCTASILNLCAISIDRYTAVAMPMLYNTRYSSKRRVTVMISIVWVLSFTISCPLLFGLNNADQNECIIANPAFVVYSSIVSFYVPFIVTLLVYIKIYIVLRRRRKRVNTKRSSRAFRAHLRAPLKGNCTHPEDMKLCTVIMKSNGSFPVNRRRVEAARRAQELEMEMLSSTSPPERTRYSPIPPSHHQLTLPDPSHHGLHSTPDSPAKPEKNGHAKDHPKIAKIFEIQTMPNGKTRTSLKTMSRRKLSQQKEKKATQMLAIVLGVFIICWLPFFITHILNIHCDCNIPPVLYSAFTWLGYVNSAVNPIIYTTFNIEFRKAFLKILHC
How it was run: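 HEK293 cells stably expressing DRD2 were cultured 24 h at 37 C, then given Ro20-1724 (0.1 mM final) and compounds for 10 min at room temperature. NKH477 (200nM) was then added for 30 min. cAMP was read by HTRF.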

[18] = target: D(2) dopamine receptor (Homo sapiens) (UniProt P14416); assay: Dopamine D2 receptor (DRD2) small molecule antagonists, cell-based qHTS assay (AID 1963595; active = well fitted inhibition curve with a large enough effect in the signal ratio in the repeat runs, with a control signal flat; the % refers to the signal ratio)
How it was run: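 DRD2-HEK293; 0.1 mM Ro20-1724; cpd 10 min RT; NKH477 200 nM + quinpirole 12 nM, 30 min RT; HTRF cAMP (cAMP-d2/anti-cAMP cryptate), 665/620 nm ratio after 1 h.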

[19] = p53 small molecule agonists, cell-based qHTS assay (AID 1963582; active = well fitted activation curve with a large enough effect in the signal ratio in the repeat runs, not every such curve was filed as active; the % refers to the signal ratio)
How it was run: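 Fluorescence intensity read-out of a beta-lactamase reporter under a p53 response element. Cells were exposed to DMSO-dissolved compounds for 16 h at 37 C, then developed with FRET substrate for 2 h at RT.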

CCCCC(O)/C=C(C)/C=C/C=C/C(=O)N1CCCC1=O (stereo not given)
Potency [1]: inactive | Potency [2]: inactive | Potency [3]: inactive | Potency [4]: inactive | Potency [5]: inactive | Potency [6]: inactive | Potency [7]: inactive | Potency [8]: inactive | Potency [9]: inactive | Potency [10]: inactive | Potency [11]: inactive | Potency [12]: inactive | Potency [13]: inactive | Potency [14]: inactive | Potency [15]: inactive | Potency [16]: inactive | Potency [17]: inactive

O=C(Nc1ccc([N+](=O)[O-])cc1Cl)c1cc(Cl)ccc1O
Potency [1]: 1.93 µM (active) and 291 nM (active) | Potency [2]: 34.4 µM (active) and 41.1 nM (active) | Potency [3]: inactive | Potency [4]: inactive | Potency [5]: inactive | Potency [6]: inactive | Potency [7]: inactive | Potency [9]: inactive | Potency [10]: inactive | activity, negative = inhibition [11]: -9.19% [at 12.6 µM] | Potency [12]: inactive | activity change, negative = inhibition [15]: -7.38% [at 19 µM] | Potency [17]: inactive | Potency [18]: inactive

C=C(C)C(=O)OCCNC(C)(C)C
Potency [1]: inactive | Potency [2]: inactive | Potency [3]: inactive | Potency [4]: inactive | Potency [5]: inactive | Potency [6]: inactive | Potency [7]: inactive | Potency [8]: inactive | Potency [19]: inactive | Potency [9]: inactive | Potency [10]: inactive | Potency [11]: inactive | Potency [12]: inactive | Potency [13]: inactive | Potency [14]: inactive | Potency [15]: inactive | Potency [16]: inactive | Potency [17]: inactive | Potency [18]: inactive

CC[C@H](C)[C@H](N)C(=O)O
Potency [1]: inactive | Potency [2]: inactive | Potency [3]: inactive | Potency [4]: inactive | Potency [5]: inactive | Potency [6]: inactive | Potency [7]: inactive | Potency [8]: inactive | Potency [19]: inactive | Potency [9]: inactive | Potency [10]: inactive | Potency [11]: inactive | Potency [12]: inactive | Potency [13]: inactive | Potency [14]: inactive | Potency [15]: inactive | Potency [17]: inactive | Potency [18]: inactive

N[C@@H](CCC(=O)Nc1ccc([N+](=O)[O-])cc1)C(=O)O
Potency [1]: inactive | Potency [2]: inactive | Potency [3]: inactive | Potency [4]: inactive | Potency [5]: inactive | Potency [6]: inactive | Potency [7]: inactive | Potency [8]: inactive | Potency [19]: inactive | Potency [9]: inactive | Potency [10]: inactive | Potency [12]: inactive | Potency [13]: inactive | Potency [14]: inactive | Potency [15]: inactive | Potency [16]: inactive | Potency [17]: inactive | Potency [18]: inactive

CCCCCCCCCC/C=C/C#N
Potency [1]: inactive | Potency [2]: inactive | Potency [3]: inactive | Potency [4]: inactive | Potency [5]: inactive | Potency [6]: inactive | Potency [8]: inactive | Potency [19]: inactive | Potency [9]: inactive | Potency [10]: inactive | Potency [11]: inactive | Potency [12]: inactive | Potency [13]: inactive | Potency [14]: inactive | Potency [15]: inactive | Potency [17]: inactive | Potency [18]: inactive

C=CC(C)(CCC=C(C)C)OC=O (stereo not given)
Potency [1]: inactive | Potency [2]: inactive | Potency [3]: inactive | Potency [4]: inactive | Potency [5]: inactive | Potency [6]: inactive | Potency [7]: inactive | Potency [19]: inactive | Potency [9]: inactive | Potency [10]: inactive | Potency [11]: inactive | Potency [12]: inactive | Potency [14]: inactive | Potency [15]: inactive | Potency [16]: inactive | Potency [17]: inactive | Potency [18]: inactive

Cn1c(=O)c2[nH]c(Br)nc2n(C)c1=O
Potency [1]: inactive | Potency [2]: inactive | Potency [3]: inactive | Potency [4]: inactive | Potency [5]: inactive | Potency [6]: inactive | Potency [7]: inactive | Potency [8]: inactive | Potency [19]: inactive | Potency [10]: inactive | Potency [11]: inactive | Potency [12]: inactive | Potency [13]: inactive | Potency [14]: inactive | Potency [15]: inactive | Potency [16]: inactive | Potency [17]: inactive | Potency [18]: inactive

CN(CC1(C)CCCO1)S(=O)(=O)c1ccc(Cl)c(S(N)(=O)=O)c1 (stereo not given)
Potency [1]: inactive | Potency [2]: inactive | Potency [3]: inactive | Potency [4]: inactive | Potency [5]: inactive | Potency [6]: inactive | Potency [7]: inactive | Potency [8]: inactive | Potency [19]: inactive | Potency [9]: inactive | Potency [11]: inactive | Potency [12]: inactive | Potency [13]: inactive | Potency [14]: inactive | Potency [15]: inactive | Potency [17]: inactive

COC(=O)CCCCC(=O)O
Potency [1]: inactive | Potency [2]: inactive | Potency [3]: inactive | Potency [4]: inactive | Potency [5]: inactive | Potency [6]: inactive | Potency [7]: inactive | Potency [8]: inactive | Potency [19]: inactive | Potency [9]: inactive | Potency [10]: inactive | Potency [11]: inactive | Potency [12]: inactive | Potency [14]: inactive | Potency [16]: inactive | Potency [17]: inactive | Potency [18]: inactive

CC(C)=CCC/C(C)=C/C#N
Potency [1]: inactive | Potency [2]: inactive | Potency [3]: inactive | Potency [4]: inactive | Potency [5]: inactive | Potency [6]: inactive | Potency [7]: inactive | Potency [8]: inactive | Potency [19]: inactive | Potency [10]: inactive | Potency [11]: inactive | Potency [12]: inactive | Potency [13]: inactive | Potency [14]: inactive | Potency [15]: inactive | Potency [16]: inactive | Potency [17]: inactive

C=CCOCC(CO)(COCC=C)COCC=C
Potency [1]: inactive | Potency [2]: inactive | Potency [3]: inactive | Potency [4]: inactive | Potency [5]: inactive | Potency [6]: inactive | Potency [7]: inactive | Potency [8]: inactive | Potency [19]: inactive | Potency [9]: inactive | Potency [10]: inactive | Potency [11]: inactive | Potency [12]: inactive | Potency [13]: inactive | Potency [14]: inactive | Potency [15]: inactive | Potency [16]: inactive | Potency [17]: inactive | Potency [18]: inactive

CCC(C)SSC(C)CC (stereo not given)
Potency [1]: inactive | Potency [2]: inactive | Potency [3]: inactive | Potency [4]: inactive | Potency [5]: inactive | Potency [6]: inactive | Potency [7]: inactive | Potency [8]: inactive | Potency [19]: inactive | Potency [9]: inactive | Potency [10]: inactive | Potency [12]: inactive | Potency [13]: inactive | Potency [14]: inactive | Potency [15]: inactive | Potency [16]: inactive | Potency [17]: inactive | Potency [18]: inactive
